# Compounds without any hit were thinned out: in the full panel of roughly 79,000, 15% have a hit. Values without a mark were called inactive. Calls of active or inactive are those of the source. No stated cut-off is given here; in the data, active means growth inhibition above about 70%; inactive means the rest.
# Key:
# [1] = NCI Yeast Anticancer Drug Screen. Data for the rad50 strain (AID 155);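 further: 0% = growth of vehicle-only cultures of the same strain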; settings: S. cerevisiae rad50 strain growth inhibition, hits give high values
# In short: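 Growth of the mutant yeast was measured after compound exposure and referenced to vehicle-treated cultures.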
# [2] = NCI Yeast Anticancer Drug Screen. Data for the mec2-1 strain (AID 157); settings: S. cerevisiae mec2-1 strain, hits give high values
# In short: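 Mutant yeast (mec2-1) grown with compound; growth inhibition relative to vehicle control reported.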
# [3] = NCI Yeast Anticancer Drug Screen. Data for the sgs1 mgt1 strain (AID 161);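 further: 0% = growth of cultures given vehicle only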; settings: S. cerevisiae sgs1 mgt1 strain, hits give high values
# In short: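 Percent growth inhibition was derived by comparing compound-exposed mutant yeast with vehicle-exposed cultures. The strain carries alterations in DNA damage repair.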
# [4] = NCI Yeast Anticancer Drug Screen. Data for the cln2 rad14 strain (AID 165);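 further: 0% = growth equal to vehicle treated cultures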; settings: S. cerevisiae cln2 rad14 strain, hits give high values
# In short: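 Readout is yeast growth inhibition versus vehicle-treated controls, using a strain with cln2 and rad14 alterations exposed to compound.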
# [5] = NCI Yeast Anticancer Drug Screen. Data for the bub3 strain (AID 167); settings: S. cerevisiae bub3 mutant strain, hits give high values
# In short: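 Whole-cell yeast assay. The mutant strain was incubated with compounds, and growth inhibition was determined by comparison with vehicle-treated cells.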
# [6] = NCI Yeast Anticancer Drug Screen. Data for the mlh1 rad18 strain (AID 175); settings: S. cerevisiae mlh1 rad18 strain growth inhibition, hits give high values
# In short: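 Genetically defined yeast (DNA repair-deficient) exposed to compounds; growth inhibition determined relative to vehicle.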
# [7] = at 5.0 µM (retest, dose inferred, filed as 0.5)
# [8] = at 50.0 µM (retest, dose inferred, filed as 5.0)
Structure (SMILES),"growth inhibition [1, 7]","growth inhibition [1, 8]",growth inhibition ([1]; at 50.0 µM),"growth inhibition [2, 7]","growth inhibition [2, 8]",growth inhibition ([2]; at 50.0 µM),"growth inhibition [3, 7]","growth inhibition [3, 8]",growth inhibition ([3]; at 50.0 µM),"growth inhibition [4, 7]","growth inhibition [4, 8]",growth inhibition ([4]; at 50.0 µM),"growth inhibition [5, 7]","growth inhibition [5, 8]",growth inhibition ([5]; at 50.0 µM),"growth inhibition [6, 7]","growth inhibition [6, 8]",growth inhibition ([6]; at 50.0 µM)
C=CCC(O)C(=O)OC1CC(C)CCC1C(C)(C)c1ccccc1 (stereo not given),-1%,99% (active),99% (active),6%,99% (active),99.2% (active),8%,99% (active),99.5% (active),-6%,98% (active),98.8% (active),8%,98% (active),99.4% (active),9%,98% (active),99.2% (active)
CCC(c1cccc(O)c1)C(CC)c1cccc(O)c1 (stereo not given),28%,55%,57.2%,19%,67%,60.9%,51%,76% (active),39.4%,50%,74% (active),48.9%,59%,88% (active),66.3%,17%,55%,92.8% (active)
Cc1cccc(C[P+](c2ccccc2)(c2ccccc2)c2ccccc2)c1,76% (active),97% (active),90.3% (active),67%,99% (active),93.1% (active),58%,99% (active),93.3% (active),32%,98% (active),91.9% (active),71% (active),99% (active),92.2% (active),76% (active),98% (active),90.3% (active)
NNC(=S)NN/C=C(\C=Nc1ccccc1)[N+](=O)[O-],19%,80% (active),69.8%,-29%,70% (active),68%,7%,62%,65.5%,-17%,57%,57.5%,-6%,64%,75.1% (active),-20%,86% (active),68.8%
Cc1ccc(C)c(N2C(=O)C(=O)C(c3nc4ccccc4o3)C(=O)C2=O)c1,38%,98% (active),99% (active),18%,99% (active),99.3% (active),30%,98% (active),96.3% (active),30%,99% (active),99% (active),13%,98% (active),99.3% (active),15%,98% (active),98.8% (active)
Oc1ccc2ccc3ccccc3c2c1,5%,99% (active),99.5% (active),2%,99% (active),99.5% (active),5%,99% (active),99.5% (active),-3%,99% (active),99.5% (active),-3%,98% (active),99.5% (active),2%,99% (active),99.5% (active)
CN(C)c1nc(NNS(=O)(=O)c2ccc(N)cc2)nc(N(C)C)n1,1%,-17%,-27.1%,2%,-1%,7.55%,1%,-72%,-5.75%,2%,-6%,55%,-6%,-8%,-12.3%,-1%,0%,3.85%
COC(CCC[N+](C)(C)C)CC[N+](C)(C)C (stereo not given),11%,81% (active),95.9% (active),-9%,83% (active),97.6% (active),-7%,78% (active),97.8% (active),1%,70% (active),95.9% (active),-9%,70% (active),97.1% (active),8%,81% (active),96.5% (active)
O=[N+]([O-])c1cc(Cl)c(Cl)cc1NS(=O)(=O)c1ccccc1,17%,45%,29.1%,-8%,51%,49.5%,7%,58%,39.4%,25%,84% (active),54.5%,9%,57%,40.4%,10%,76% (active),71.2% (active)
CCN(CC)c1ccc(N=Nc2ccc(-c3nc4cccn(C)c-4n3)cc2)cc1,8%,8%,80.2% (active),-5%,-5%,79.2% (active),-13%,-13%,76.7% (active),-2%,-2%,80.2% (active),9%,9%,84.3% (active),-4%,-4%,82% (active)

# From PubChem BioAssay (NCI)
